# Results filed as inconclusive are left out. Where a call stands in place of a potency, no number is given. Calls of active or inactive are those of the source. Calls come from the whole dose curve; as a rule, active = well fitted curve in the direction sought with a large enough effect; inconclusive = small, poorly fitted or top-dose-only effect, or another doubt; inactive = no such curve, though single readings can be large; an effect the other way counts as inactive or inconclusive.
# Key:
# [1] = target: Aldehyde dehydrogenase, mitochondrial (Homo sapiens) (UniProt P05091); experiment: qHTS for Inhibitors of the Aldehyde Dehydrogenase Family (ALDH2) Primary screen (AID 2061308); note: nearly all actives have a fitted effect of over 55% in size
# [2] = target: Retinaldehyde dehydrogenase 3 (Homo sapiens) (UniProt P47895); experiment: qHTS for Inhibitors of the Aldehyde Dehydrogenase Family (ALDH1A3) Primary screen (AID 2061315)
Structure (SMILES),Potency [1],Potency [2]
Nc1ccc(Cl)cc1C(=O)c1ccc[nH]1,inactive,inactive
O=C(CNC(=O)c1cccc2ccccc12)OC(C(=O)Nc1cc(C(F)(F)F)ccc1Cl)c1ccccc1 (stereo not drawn),inactive,inactive
CCc1c(C)nc2cc(-c3ccc(OC)c(OC)c3)nn2c1N1CCCC1,inactive,inactive
CCOc1ccc(CCNC(=O)c2cc3sccc3n2Cc2ccncc2)cc1OCC,inactive,inactive
Cc1ccc(C(=O)N2CCc3cc(-c4nc(NC(=O)Cc5ccc6c(c5)OCO6)sc4C)ccc32)cc1,inactive,inactive
COc1cccc(C2=Nn3c(nnc3-c3cc(OC)cc(OC)c3)SC2)c1,inactive,inactive
Cc1nc(N2CCOCC2)c2nc(-c3ccccc3)n(CCN3CCCCC3)c2n1,inactive,inactive
COc1ccccc1-n1cnc2cc(C(=O)N3CCCCC3)ccc21,inactive,inactive
Cc1nnc2sc(-c3cccc(NC(=O)c4ccc(-c5cccc(Cl)c5)o4)c3)nn12,inactive,inactive
O=C1CCCC2=C1C(c1c(Cl)cccc1Cl)N=C(Nc1nc3ccccc3o1)N2 (stereo not drawn),inactive,inactive
COc1cccc(C2c3c(ncn(-c4ccccc4SC)c3=N)Oc3ccc4ccccc4c32)c1 (stereo not drawn),inactive,inactive
Cc1ccc(S(=O)(=O)Nc2cc(Cl)cc(C(=O)Nc3nc(-c4ccccc4)cs3)c2)cc1,inactive,inactive
Cc1ccccc1C(=O)n1ccc2cc(-c3nc(NC(=O)Cc4ccc5c(c4)OCO5)sc3C)ccc21,inactive,inactive
CC(=O)Nc1sc2c(c1-c1nc3ccccc3s1)CCNC2,inactive,inactive
O=C1CCCC2=C1C(c1[nH]ncc1Br)N=C(Nc1nc3ccccc3o1)N2 (stereo not drawn),inactive,inactive
Cc1ccc(-c2cc(C(=O)NC3CCCCC3)c3ccccc3n2)cc1C,inactive,inactive
O=C(Nc1ccc(-c2nc3ccccc3[nH]2)cc1)c1ccc(C(F)(F)F)cc1,inactive,inactive
COc1cccc(C2c3c(ncn(CCN4CCOCC4)c3=N)Oc3ccc4ccccc4c32)c1 (stereo not drawn),inactive,inactive
Cc1nc(NC2CCCCC2)c2nc(-c3ccccc3)n(CCCN(C)C)c2n1,inactive,inactive
O=C(Nc1ccccc1)c1cccs1,inactive,inactive

Structure (SMILES),Potency [1],Potency [2]
COc1ccc(-c2ccc3ncnc(NCc4ccc(C)o4)c3c2)cc1OC,inactive,inactive
Cc1ccc(-n2nc3c(N4CCCC(C(=O)NCc5ccccc5C)C4)nnc(C)c3c2C)cc1 (stereo not drawn),inactive,inactive
Cc1cccc(-c2csc3ncnc(Sc4nnnn4C)c23)c1,inactive,inactive
COc1cccc(S(=O)(=O)N2CCN(S(=O)(=O)c3ccc4c(c3)OCCO4)CC2)c1,inactive,inactive
Cc1c(C(=O)NCC2CCCO2)[nH]c2c1C(=O)CCC2 (stereo not drawn),inactive,inactive
O=C1CCc2cc(S(=O)(=O)NCc3ccccc3)ccc2N1,inactive,inactive
O=C1CCCC2=C1C(c1ccncc1Br)N=C(Nc1nc3ccccc3o1)N2 (stereo not drawn),inactive,inactive
C[C@H]1CC[C@@]2(OC1)O[C@H]1CC3[C@@H]4CC[C@@H]5C[C@@H](O[C@@H]6O[C@H](CO)[C@@H](O[C@@H]7O[C@H](CO[C@@H]8OC[C@@H](O)[C@H](O)[C@H]8O)[C@@H](O[C@@H]8O[C@H](CO)[C@H](O)[C@H](O)[C@H]8O)[C@H](O)[C@H]7O)[C@H](O)[C@H]6O)CC[C@]5(C)C4CC[C@]3(C)[C@H]1[C@@H]2C (stereo partly drawn),inactive,inactive
Cc1ccc(NS(=O)(=O)c2ccc3[nH]c(=O)[nH]c3c2)cc1C,inactive,inactive
CCOC(=O)C1CCN(C(=O)C(C)(C)NC(=O)Nc2ccc(Oc3ccccc3)cc2)CC1,inactive,inactive
O=C(O)c1sc2c(c1-c1nc3ccccc3s1)CCNC2,inactive,inactive
O=C(O)c1ccncc1Nc1nn(CCN2CCC(F)(F)CC2)c2ccc(F)cc12,inactive,inactive
O=S(=O)(c1ccsc1)N1CCN(c2nc(-c3cccs3)nc3ccccc23)CC1,inactive,inactive
FC(F)(F)c1cccc(N2CCN(C(=S)Nc3cccnc3)CC2)c1,inactive,inactive
CC(C)(C)c1ccc(-c2csc(N3CCC(C(N)=O)CC3)n2)cc1,inactive,inactive
Nc1cccc(S(=O)(=O)Nc2cnccc2C(=O)Nc2nc(-c3ccccc3)cs2)c1,inactive,inactive
O=C(Cn1ncccc1=O)NCCc1ccccc1,inactive,inactive
Cc1nnc(-c2cnn(C)c2N)n1CCCn1cccc1,inactive,inactive
COc1ccc(C2Nc3ccccc3C(=O)N2Cc2cccnc2)cc1COc1c(C)cccc1C (stereo not drawn),inactive,inactive
